Whole data set: some 33,000 sequences, median “E-score (-0.5 to 0.5)” near -0.012, cut for the highest 2% near 0.29. The entries come from a sample that favours the highest values as a whole.
Biological target: T1, Ybr033w (UniProt P38073)
T1 sequence: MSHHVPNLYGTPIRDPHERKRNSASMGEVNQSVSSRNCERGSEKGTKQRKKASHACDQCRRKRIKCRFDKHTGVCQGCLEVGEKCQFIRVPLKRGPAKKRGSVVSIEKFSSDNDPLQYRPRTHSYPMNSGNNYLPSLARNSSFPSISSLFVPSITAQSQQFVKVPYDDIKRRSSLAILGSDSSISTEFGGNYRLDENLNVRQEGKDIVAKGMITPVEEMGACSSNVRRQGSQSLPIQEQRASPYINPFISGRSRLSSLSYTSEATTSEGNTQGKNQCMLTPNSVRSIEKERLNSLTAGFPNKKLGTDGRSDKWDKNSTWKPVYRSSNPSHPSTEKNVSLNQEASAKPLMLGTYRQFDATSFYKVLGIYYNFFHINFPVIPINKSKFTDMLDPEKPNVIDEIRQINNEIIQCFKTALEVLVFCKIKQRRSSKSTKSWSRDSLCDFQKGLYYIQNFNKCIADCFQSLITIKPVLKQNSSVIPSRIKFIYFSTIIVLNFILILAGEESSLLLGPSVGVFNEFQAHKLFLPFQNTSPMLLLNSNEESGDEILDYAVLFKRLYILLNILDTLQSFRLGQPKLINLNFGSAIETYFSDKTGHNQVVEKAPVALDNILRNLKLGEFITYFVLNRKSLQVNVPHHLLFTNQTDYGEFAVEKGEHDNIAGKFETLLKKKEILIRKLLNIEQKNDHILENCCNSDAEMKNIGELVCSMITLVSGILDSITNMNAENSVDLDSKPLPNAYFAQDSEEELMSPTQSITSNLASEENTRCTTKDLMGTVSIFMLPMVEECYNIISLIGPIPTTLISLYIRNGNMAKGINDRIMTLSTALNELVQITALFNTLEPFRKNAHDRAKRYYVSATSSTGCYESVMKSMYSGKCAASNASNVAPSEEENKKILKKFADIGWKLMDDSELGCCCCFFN
Test: PBM E-score (8-mer binding enrichment) (E-score (-0.5 to 0.5)); higher = stronger / more preferred TF binding
Conditions: protein concentration: 200 nM; construct: GST-full length
How it was run: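 GST-tagged yeast TFs (full-length or DNA-binding domain) were made by PURExpress in vitro transcription/translation and applied at about 100-200 nM to universal all-10-mer Agilent arrays. The arrays were made double-stranded by primer extension, on fresh or once-stripped slides. Bound protein was detected with fluorescent anti-GST, and scans were normalised with masliner. Each ungapped eight-base word, pooled with its reverse complement, received an E-score (modified Wilcoxon-Mann-Whitney statistic) from the Universal PBM Analysis Suite.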

Sequence	PBM E-score
AATTACTC	0.328
ATAATTAA	0.414
CCCACCAC	-0.0659
CCGTTGCG	-0.192
ATGTGTTA	0.163
AGAATAAG	0.14
TGAAGAAA	0.134
ACAATCCC	0.0235
AGGAATAT	0.353
GGGAATAA	0.355
CGTATTTA	0.311
AAGATTAG	0.219
TGTATTAA	0.272
ATTTAGTC	0.0709
GTTATTAA	0.229
ATATAAAG	0.211
TGGCCTAA	-0.088
AACATAAA	0.11
CAGAGTGC	-0.126
GGGAATAC	-0.0369
GTTTTATA	0.0686
ATGAACTA	0.303
CTGATTCC	-0.0421
AATGATCA	0.0742
CAATATAG	0.115

Sequence	PBM E-score
TATACTGA	0.351
CCTGTAGC	-0.353
GTCTATCA	0.0657
AAATTTAA	0.29
CAATACTA	0.143
AGTAGTTA	0.0431
ATAAATAG	0.254
CCGGAAAC	0.14
CGAATTGC	-0.0195
AGATAATA	0.219
CTTGTGCC	-0.354
AAACTCCG	0.17
GAAGCTGA	0.135
TACCGGAA	0.27
ATAAATTA	0.375
GTGGATAA	0.169
ATCCTGGC	-0.0209
AAATAATA	0.344
CAATAATG	0.137
ATAATTCC	0.348
CAGGCAAC	-0.0967
AGCCTATA	0.0186
AGCAGAGC	-0.0843
TAATAGTA	0.297
ATGATTCC	0.336

Sequence	PBM E-score
CCCAAAAA	-0.19
ATAATTAC	0.353
ATAATCAG	0.092
GAAAGCGA	0.101
AACCCCGA	-0.0425
AATTTTAC	0.282
ACAATACT	0.219
TGGGATAA	0.123
CTGCTAAG	-0.132
GGCATATA	0.16
ATAATCAT	0.292
AATCCAGC	0.0372
CGATATTA	0.336
AGGGGTAC	-0.205
CATTCTAA	0.165
AGCTTATG	0.0568
ATAATTAG	0.272
GTGGATCA	0.0654
TTCTAGAA	0.102
TACGGGGA	-0.183
AGTCTCAC	-0.0327
AGACTGCA	-0.156
AGGTGAGC	-0.172
AATATATT	0.411
AGGTCAGC	0.0524

Sequence	PBM E-score
AATCCAGA	0.295
GAAAATTC	0.285
AAATATCA	0.252
CAGTGCCG	-0.105
GACTCCCA	-0.305
ATACAATA	0.332
CCCAAGAG	-0.146
GATGTTCC	0.412
AGGATTTA	0.228
AAAATGGG	-0.032
CCGACACG	-0.213
ATTCCGAA	0.32
AGGTAGTC	-0.165
CTATTAAC	0.268
CCTTAGCG	-0.178
ACCTCGGA	0.0486
CGCTGCAG	-0.12
AATAAACT	0.221
TGAATTAA	0.226
ACAAAAAT	0.308
AGTTTTCC	0.216
AACGACAA	0.175
AGTGAAGC	-0.0225
CACTTATA	0.176
CCCAGTGA	-0.194

Sequence	PBM E-score
AACCTGCC	-0.0858
CTATTCCC	-0.043
AATTATTA	0.359
ATTTTATC	0.325
ATTTTCCC	0.386
ACAATAAT	0.341
ATAAATAT	0.396
ACGGAATG	-0.153
ACTCTTCC	-0.0223
ACAGCTGC	-0.0919
CTAAAGAA	0.0669
ACTGCAGC	-0.136
ATAGTGGA	0.0933
ATACGCCG	-0.149
AATGTGAA	0.313
GTCATTAA	0.203
TCCACACA	0.111
AATCTTCC	0.411
ATTATAAG	0.237
CTTCAGCC	-0.13
CCGAATAG	0.0196
CCCCTTCG	-0.317
ACTAGCCA	0.0538
AACCTGGT	0.0823
ATTAATTG	0.268

Sequence	PBM E-score
TACAAACA	0.29
ATTATTTA	0.373
CCAGAGCA	-0.0441
AGATAATG	0.181
CATGGTGA	0.137
ATATCTTG	0.288
AAAATTAA	0.308
TGGAAGAA	0.347
AGTAATTC	0.318
ACAGAAAT	0.137
CCAAGAAA	0.167
AATATAAG	0.295
ACGTTCTA	-0.0975
AACTATAG	0.104
TAAAACAA	0.177
CCGGAAGG	0.0448
AGAATATA	0.134
CTCCAGAA	-0.0883
CAAAAAAA	0.293
ATTATTAA	0.316
ACTATTTC	0.237
CACTCGCA	-0.00609
CAGACTTA	-0.189
AATGATGT	0.17
ATAATCAA	0.229

Sequence	PBM E-score
ACGGATTA	0.233
AGGGGAAG	-0.272
TCACTAGA	0.12
ATCGCTAA	0.0959
CTTTATTA	0.191
AGGGAACA	0.249
GACCTCCC	-0.249
CGTCTGTA	-0.11
ATAGATTG	0.107
ACTATTTA	0.235
GTGTTCCA	-0.0466
ACTTACCC	0.114
AAATAGTT	0.227
TATAGGAA	0.232
ACGGATAT	0.192
AATTAAGT	0.305
GAAGACTC	-0.0221
ACAATTAG	0.0047
AACTTGAC	-0.0113
CTTATTTA	0.106
CATTAAAC	0.13
CATCCGCA	0.156
GTGGTAGA	-0.158
AGGATAAT	0.36
CACCAACC	-0.105

Sequence	PBM E-score
AACAATTC	0.205
ACTACTAC	0.153
CTTTTATC	0.232
AACTGAGA	0.0375
GGATAAAC	0.456
CAATTATA	0.28
AAAATAAT	0.319
AATAGTTG	0.207
ACAATATA	0.264
ACAAAGTC	0.0213
CCCCTATC	-0.337
AAATTCCG	0.309
ATGTTCCC	0.199
AGAACATA	0.192
TTAATAAA	0.381
ATCTTTTA	0.236
TCTCAAAA	0.143
TCCGGAAA	0.298
AGCAATAG	0.0737
AAGTTATA	0.166
ATTTAATG	0.244
AAATATCG	0.247
GAAAGCCA	-0.136
CTCACGGC	-0.261
GTTATTTA	0.258

Sequence	PBM E-score
CAGTATCA	-0.0137
CAGAAAAA	0.0895
CAAGGTGA	-0.103
ATTAATAC	0.306
AGATATAG	0.171
AAACTTAT	0.379
AAATATAT	0.339
AATACTCC	0.0328
GGGGAAAA	0.208
ATATTCTG	0.157
ACTTTAAT	0.114
GTGGAAAC	-0.0663
ACTCAGAA	0.11
CTAAGGGA	0.0981
TGCCAACA	0.0786
ACATGACC	-0.186
GGCTCTAC	-0.185
TCGGAAAA	0.424
AATTTTAA	0.285
CCCAAGCA	-0.0848
ATATTTTA	0.3
GATTAAGA	0.213
AATATTTA	0.318
GTTTAATA	0.264
CGCGATCA	0.0933

Sequence	PBM E-score
ATCTCATG	0.0775
AGAGGAAT	-0.012
ACCTTTTA	-0.0294
CAATGAAC	0.00305
ATACTTTC	0.177
AGCAGTCC	-0.182
CTAATATA	0.297
ATGGTCAA	0.198
GGATAGTA	0.206
AAGCAACC	0.0073
ACTAATTC	0.221
TAAATAGA	0.0889
TAACGATA	0.292
CTCTCTCC	-0.21
AGAGTAAG	0.126
AATAAAGA	0.267
CGGGATTA	0.312
GCGAACAA	0.183
CATTTCAA	0.242
AGTAATTA	0.232
AGTTGCTC	-0.15
GTGCGCAC	0.0505
GATTATAA	0.172
TAATTTCA	0.289
CAAAAAAC	0.146

Sequence	PBM E-score
TATTAAGA	0.168
AATTCCGC	0.172
ATCGTTTC	0.184
ACCAAAAA	0.332
CGGGATTC	-0.0497
CTGAACTA	0.037
AAAAGACC	-0.141
ATGGGATC	-0.0796
AGACAAAT	0.129
ACATTAAT	0.235
AAAAAGCG	0.112
ACATGTTA	0.289
GGTGGCCA	-0.292
AAAATGGT	0.319
AAAACTAT	0.217
CACAGTCG	-0.125
CCTAACGA	-0.0133
TAAACTGA	0.136
GATTAACC	0.195
AATATATG	0.204
CAGTGCAG	-0.0894
TGATAAAA	0.299
AATTAAGC	0.169
GAGCTCAC	-0.27
AACTTGGT	0.168

Sequence	PBM E-score
GGGATTGA	-0.148
AAATAGAC	0.101
ATCTTTAA	0.299
AGCTAATA	0.078
TGATATAA	0.179
GATATCGC	0.119
CACTTGGG	-0.0516
ATAACGAA	0.229
CGGAATAC	0.186
ATCTATTC	0.132
ACTAACCA	0.11
CCACGAGG	-0.0481
CATTATTC	0.213
GGTAAATA	0.225
CTATATTA	0.284
ATTATTTG	0.335
AATAGGAC	0.0355
CGGTATGA	0.0788
GTAATGGA	0.163
ATAGAGCG	-0.117
GATAATCA	0.236
AAAATAAC	0.189
CGAATAAA	0.145
AGAATAAC	0.141
ATGCTTCA	0.0658

Sequence	PBM E-score
AATAATGA	0.247
ACACTCTA	0.121
AATACTCA	0.229
CTTAACTC	0.0941
CCTGCACG	-0.159
GTTATATA	0.154
GGCTTCGA	-0.138
CACTGATC	0.0744
ATACTTTG	0.297
AAATAAAA	0.233
AACCTTGT	-0.194
CTGGCCTA	-0.0592
AAAGTTAA	0.323
AAATTATG	0.227
CATTACAA	0.19
CAGGTAGG	-0.052
CGAAGCTC	-0.147
AGACTGCC	-0.219
ATTACAAT	0.0893
CCGCCAGA	-0.0108
CATCTGTA	-0.105
ATAATCTA	0.294
GATATTAA	0.251
CATATTTA	0.28
CGTTATTC	0.175

Sequence	PBM E-score
CATTAATG	0.23
CTACTAAC	0.222
TAAACTCA	0.147
ATTGATCA	0.051
GCGCGCGC	0.334
ATATTGAT	0.39
AAATATTA	0.211
CATATTCC	0.0424
GGATATTA	0.144
CGGGAATA	0.246
ATATTACC	0.227
TATTTCGA	0.357
AGAAAGTC	0.173
AATATCGA	0.164
CTAACGAA	0.0607
GATTTTTA	0.209
TGGATTAA	0.38
CCCACAAA	0.0286
TGGATAAA	0.391
TCGATAAA	0.167
GGAGCGCC	-0.27
TCACCTAA	0.0978
GATACAAA	0.277
ATAATGAA	0.331

— the supplement of paper PMC3334620
